Laboratory results from PubChem BioAssay (NCATS).
Several values for one entry are separate records, joined by “and”; a condition that tells them apart may be missing. Equal entries are not always repeated. Inconclusive results are not listed. Activity calls are given as the source filed them. Unless noted, calls come from the whole dose curve; as a rule, active = well fitted curve in the direction sought with a large enough effect; inconclusive = small, poorly fitted or top-dose-only effect, or another doubt; inactive = no such curve, though single readings can be large; an effect the other way counts as inactive or inconclusive. Bridge positions count the residues as written; N and C are the ends. Square brackets hold non-standard residues; d marks the D form. Peptide text beside a SMILES is read from it. * marks the point of attachment. Octanoyl(6-Me) = CCC(C)CCCCC(=O)*; pGlu = O=C1CC[C@@H](C(=O)O)N1; Dab = NCC[CH](N)C(=O)O

What was measured:
[1] = target: Mitogen-activated protein kinase 10 (Mus musculus) (UniProt Q61831); assay: JNK3 AlphaScreen Assay (AID 530; active = well fitted curve in either direction with a large enough effect, not every such curve was filed as active;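 note: kinase came from lysate of stimulated human HepG2 cells; signal reports phosphorylation of biotinylated GST-cJun 1-79 at Ser73 with 10 µM ATP; % is set by controls: 0 for no effect and ±100 for the full control effect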); conditions: JNK3 lysate, c-Jun phosphorylation; series mostly up to 57.1 µM
Outline: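 qHTS titrations with 15 min compound pre-incubation before adding ATP (10 uM final). Read-out: AlphaScreen of Ser73-phosphorylated biotin-GST-cJun using HepG2 lysate JNK3 activated by IL-1β and TNFα.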

[2] = target: Estrogen receptor (Homo sapiens) (UniProt P03372); assay: qHTS assay for small molecule antagonists of estrogen receptor alpha signaling (AID 588513; active = well fitted curve in the direction sought with a large enough effect in the signal ratio, with a control signal flat, not every such curve was filed as active; the % refers to the signal ratio; note: % is set by controls: 0 for no effect and ±100 for the full control effect); conditions: ER-alpha-UAS-bla HEK293, beta-lactamase ratio, antagonist mode; series mostly up to 76.9 µM
Chain of Estrogen receptor (Homo sapiens) (P03372 whole entry, looked up): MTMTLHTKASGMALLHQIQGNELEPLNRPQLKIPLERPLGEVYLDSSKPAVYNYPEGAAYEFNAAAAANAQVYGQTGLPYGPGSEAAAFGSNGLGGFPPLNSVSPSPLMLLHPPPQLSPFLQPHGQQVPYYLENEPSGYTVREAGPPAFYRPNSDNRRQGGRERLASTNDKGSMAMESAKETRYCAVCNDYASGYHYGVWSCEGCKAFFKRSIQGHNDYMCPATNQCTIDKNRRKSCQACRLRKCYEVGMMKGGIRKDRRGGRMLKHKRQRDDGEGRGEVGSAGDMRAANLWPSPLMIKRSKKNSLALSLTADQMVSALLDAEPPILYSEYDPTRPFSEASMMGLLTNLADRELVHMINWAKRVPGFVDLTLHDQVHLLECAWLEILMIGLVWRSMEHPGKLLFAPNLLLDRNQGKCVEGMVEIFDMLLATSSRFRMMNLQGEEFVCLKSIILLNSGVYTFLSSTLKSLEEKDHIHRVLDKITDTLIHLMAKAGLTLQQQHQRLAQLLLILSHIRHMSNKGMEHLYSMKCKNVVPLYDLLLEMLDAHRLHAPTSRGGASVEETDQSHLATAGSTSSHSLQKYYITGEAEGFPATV
Outline: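 ER-alpha-UAS-bla GripTite HEK 293 cells in medium with 2% charcoal/dextran-treated FBS were preincubated 4 h at 37 C, dosed with compound (1:2 titration), stimulated with 0.5nM 17-beta-estradiol for 18 h, then read by CCF4 beta-lactamase fluorescence.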

[3] = target: Peroxisome proliferator-activated receptor gamma (Homo sapiens) (UniProt P37231); assay: qHTS assay for small molecule antagonists of peroxisome proliferator-activated receptor gamma signaling (AID 588537; active = well fitted inhibition curve with a large enough effect in the signal ratio, with a control signal flat, not every such curve was filed as active; the % refers to the signal ratio;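 note: reporter cells co-stimulated with 50 nM rosiglitazone agonist during compound treatment; % of control where 0% means no effect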); conditions: HEK293 PPARg-UAS-bla, beta-lactamase ratio, antagonist mode; series mostly up to 76.8 µM
Chain of Peroxisome proliferator-activated receptor gamma (Homo sapiens) (P37231 whole entry, looked up): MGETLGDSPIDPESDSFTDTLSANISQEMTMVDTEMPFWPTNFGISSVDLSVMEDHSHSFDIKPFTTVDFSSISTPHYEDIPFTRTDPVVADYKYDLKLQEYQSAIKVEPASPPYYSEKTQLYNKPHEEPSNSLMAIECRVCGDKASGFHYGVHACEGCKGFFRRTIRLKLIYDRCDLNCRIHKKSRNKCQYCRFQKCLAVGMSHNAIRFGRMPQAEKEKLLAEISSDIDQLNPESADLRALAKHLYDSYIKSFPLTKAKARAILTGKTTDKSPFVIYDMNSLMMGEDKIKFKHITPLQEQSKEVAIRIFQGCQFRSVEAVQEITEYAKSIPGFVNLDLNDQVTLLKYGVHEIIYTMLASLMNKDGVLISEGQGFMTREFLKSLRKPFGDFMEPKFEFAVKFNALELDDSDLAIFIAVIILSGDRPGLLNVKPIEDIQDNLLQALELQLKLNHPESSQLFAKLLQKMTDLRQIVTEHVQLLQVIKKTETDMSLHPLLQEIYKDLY
Outline: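 Antagonist-mode β-lactamase reporter screen run as a titration series. HEK293 PPARγ-UAS-bla cells are stimulated with rosiglitazone (50 nM final) for 16 h, then CCF4 is read at 460/530 nm. Data are scaled between DMSO and rosiglitazone and fitted to the Hill equation.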

[4] = qHTS assay for small molecule disruptors of the mitochondrial membrane potential - 1 hr assay (AID 651754; calls by dose curve; note: % is set by controls: 0 for no effect and ±100 for the full control effect; nearly all actives have a fitted effect of over 35% in size); conditions: series mostly up to 92.2 µM
Outline: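 Loss of mitochondrial potential shifts the cationic dye from red mitochondrial aggregates to green cytoplasmic monomers. Cells (HepG2) are treated with compound for 1 hr before a 30 min dye incubation at 37C.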

[5] = qHTS assay for small molecule activators of the human pregnane X receptor (PXR) signaling pathway (AID 720659; call rule not given here; note: 0% is about no effect); conditions: DPX-2 HepG2 CYP3A4-luciferase, 24 h; series mostly up to 92.3 µM
[6] = target: Luciferin 4-monooxygenase (Photinus pyralis) (UniProt P08659); assay: Biochemical firefly luciferase enzyme assay for NPC (AID 624030);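 note: purified P. pyralis luciferase at 10 nM with luciferin and ATP substrate; 0% = DMSO and -100% = full luciferase inhibition by PTC124 control; nearly all actives have a fitted effect of over 70% in size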; conditions: purified P. pyralis luciferase, luminescence, 5 min; series mostly up to 58.6 µM
Chain of Luciferin 4-monooxygenase (Photinus pyralis) (P08659 whole entry, looked up): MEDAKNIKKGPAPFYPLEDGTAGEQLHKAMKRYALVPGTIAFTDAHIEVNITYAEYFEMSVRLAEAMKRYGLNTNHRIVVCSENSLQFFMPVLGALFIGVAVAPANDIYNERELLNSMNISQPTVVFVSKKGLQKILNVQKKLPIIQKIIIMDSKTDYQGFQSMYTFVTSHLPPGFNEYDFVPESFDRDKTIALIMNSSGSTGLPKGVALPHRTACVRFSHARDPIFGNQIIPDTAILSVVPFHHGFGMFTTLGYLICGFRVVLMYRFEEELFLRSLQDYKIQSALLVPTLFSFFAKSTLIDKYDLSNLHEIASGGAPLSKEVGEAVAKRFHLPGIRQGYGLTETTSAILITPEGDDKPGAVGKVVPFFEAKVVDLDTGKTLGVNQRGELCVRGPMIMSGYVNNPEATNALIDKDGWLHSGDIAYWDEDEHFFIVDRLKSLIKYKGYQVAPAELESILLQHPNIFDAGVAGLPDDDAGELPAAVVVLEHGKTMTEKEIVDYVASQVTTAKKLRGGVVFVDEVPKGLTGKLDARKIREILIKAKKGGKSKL
Outline: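 Direct inhibition of firefly luciferase enzyme (10 nM final, 50 mM Tris Acetate) assessed by luminescence within 5 minutes. Percent activity scaled between DMSO and PTC124 positive control, with concentration-effect curves classified by fit quality and response.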

[7] = qHTS profiling for inhibitors of Plasmodium falciparum proliferation (AID 504749); note: potency is the fitted concentration of half-maximal effect;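 for activity, negative = inhibition: 0% = DMSO vehicle and full inhibition = artemisinin control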; for all read-outs here: nearly all actives have a fitted effect of over 60% in size; conditions: P. falciparum in erythrocytes, SYBR Green DNA, 72 h; for activity, negative = inhibition: at 28.7 µM (top of the series)
Outline: (§1)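 SYBR Green fluorescence of parasite DNA, read after lysis and overnight dark incubation, measured growth over 72 h in erythrocyte culture at 0.3% parasitemia and 2.5% hematocrit. Data normalised to DMSO and 0.29 uM artemisinin, with plate-drift correction.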

[8] = test system: CP262; assay: as above; conditions: P. falciparum in erythrocytes, SYBR Green DNA, 72 h; series mostly up to 28.7 µM
Outline: as §1

[9] = test system: CP291; assay: as above; conditions: P. falciparum in erythrocytes, SYBR Green DNA, 72 h; series mostly up to 28.7 µM
Outline: as §1

[10] = test system: GB4; assay: as above; conditions: P. falciparum in erythrocytes, SYBR Green DNA, 72 h; series mostly up to 28.7 µM
Outline: as §1

[11] = Cell Viability - MRC5 (AID 434; calls by dose curve;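 note: potency is the fitted concentration of half-maximal effect; potency reflects cytotoxicity seen as loss of intracellular ATP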); conditions: MRC5 lung fibroblast viability, qHTS
Outline: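 AC50 values come from Hill-equation fits of intracellular ATP loss, measured by CellTiter-Glo luminescence. Normal lung fibroblasts (MRC5) had 40 hr compound treatment at 37 C, normalized between DMSO and 100 uM tamoxifen.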

[12] = target: Estrogen receptor (Homo sapiens) (UniProt P03372); assay: qHTS assay for small molecule agonists of estrogen receptor alpha signaling (AID 588514; calls by dose curve;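 note: 0% = vehicle only and 100% = reference agonist; nearly all actives have a fitted effect of over 70% in size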); conditions: ER-alpha-UAS-bla HEK293, beta-lactamase ratio, 18 h; series mostly up to 76.8 µM
Outline: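 Efficacy is expressed against 20 nM 17-beta-estradiol (100%) and DMSO basal (0%); EC50 from Hill equation. Assay: beta-lactamase reporter in ER-alpha-UAS-bla HEK 293 cells, 18 h compound incubation, CCF4 detection.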

[13] = qHTS assay for small molecule antagonists of peroxisome proliferator-activated receptor delta signaling (AID 588535; active = well fitted inhibition curve with a large enough effect in the signal ratio, with a control signal flat, not every such curve was filed as active; the % refers to the signal ratio;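 for max response: cells co-treated with a PPAR-delta agonist as stimulator during compound exposure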); conditions: HEK293T PPARd-UAS-bla, beta-lactamase FRET ratio, 18 h; 460 nm channel
Outline: (§2)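 Titrations were run on PPAR-delta-UAS-bla HEK293T cells in charcoal/dextran-stripped serum, incubated 18 h at 37 C. CCF4 fluorescence (460/530 nm) after 2 h RT; Hill equation yields IC50 and maximal response.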

[14] = target: Peroxisome proliferator-activated receptor delta (Homo sapiens) (UniProt Q03181); assay: as above; conditions: HEK293T PPARd-UAS-bla, beta-lactamase FRET ratio, 18 h; series mostly up to 76.7 µM
Chain of Peroxisome proliferator-activated receptor delta (Homo sapiens) (Q03181 whole entry, looked up): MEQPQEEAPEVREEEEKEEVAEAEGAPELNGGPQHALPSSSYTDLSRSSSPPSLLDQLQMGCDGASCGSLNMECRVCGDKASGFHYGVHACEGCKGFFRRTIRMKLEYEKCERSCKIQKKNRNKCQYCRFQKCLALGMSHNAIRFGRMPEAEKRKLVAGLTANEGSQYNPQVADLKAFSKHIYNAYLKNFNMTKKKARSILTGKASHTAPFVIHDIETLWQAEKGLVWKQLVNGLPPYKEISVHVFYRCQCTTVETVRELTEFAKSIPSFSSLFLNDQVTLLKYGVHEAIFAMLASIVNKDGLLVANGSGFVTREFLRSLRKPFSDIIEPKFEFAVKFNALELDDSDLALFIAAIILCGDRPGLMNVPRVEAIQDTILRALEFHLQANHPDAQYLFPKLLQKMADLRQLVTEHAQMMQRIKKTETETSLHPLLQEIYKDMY
Outline: as §2

[15] = target: Vitamin D3 receptor (Homo sapiens) (UniProt P11473); assay: qHTS assay for small molecule antagonists of vitamin D receptor signaling (AID 588541; calls by dose curve;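 note: receptor activated by calcitriol during compound treatment; % is set by controls: 0 for no effect and ±100 for the full control effect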); conditions: HEK293T VDR-UAS-bla, beta-lactamase ratio, antagonist mode; series mostly up to 76.7 µM
Chain of Vitamin D3 receptor (Homo sapiens) (P11473 whole entry, looked up): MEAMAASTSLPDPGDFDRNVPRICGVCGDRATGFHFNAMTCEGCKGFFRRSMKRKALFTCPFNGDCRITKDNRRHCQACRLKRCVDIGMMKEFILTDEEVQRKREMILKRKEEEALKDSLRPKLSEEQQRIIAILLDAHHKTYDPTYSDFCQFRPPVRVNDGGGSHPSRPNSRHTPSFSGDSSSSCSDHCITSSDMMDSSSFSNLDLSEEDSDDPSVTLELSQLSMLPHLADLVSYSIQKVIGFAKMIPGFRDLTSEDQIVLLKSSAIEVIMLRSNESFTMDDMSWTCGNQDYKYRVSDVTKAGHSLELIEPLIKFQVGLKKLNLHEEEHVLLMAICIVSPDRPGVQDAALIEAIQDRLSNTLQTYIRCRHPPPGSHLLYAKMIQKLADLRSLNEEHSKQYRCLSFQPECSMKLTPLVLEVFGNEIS
Outline: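 Antagonist-mode beta-lactamase reporter assay: HEK293T VDR-UAS-bla cells were exposed to titrated compound alongside 1-alpha,25-dihydroxyvitamin D3 at 3 nM final for 16 h. Values were normalized to the 50 nM agonist control and DMSO basal, with IC50 and efficacy from Hill equation fits.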

[16] = qHTS assay for small molecule activators of the nuclear factor-kappa B (NF-kB) signaling pathway (AID 651749; active = well fitted activation curve with a large enough effect in the signal ratio; the % refers to the signal ratio; note: % of control where 0% means no effect); conditions: NF-kB-bla ME-180 cells, beta-lactamase FRET ratio, 16 h; stronger effect = higher value
Outline: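 Activation measured after 16 hr compound treatment at 37C, 5% CO2, of 2,000 ME-180 cells/well stably expressing an NF-kB response element–driven beta-lactamase reporter, via FRET-disruption fluorescence.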

[17] = target: Nuclear receptor ROR-gamma (Homo sapiens) (UniProt P51449); assay: qHTS assay for small molecule antagonists of the retinoid-related orphan receptor gamma (ROR-gamma) signaling pathway (AID 651802); conditions: ROR-gamma antagonist cell reporter assay; series mostly up to 92.2 µM;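 note: CHO cells with doxycycline-induced ROR-gamma expression; % is set by controls: 0 for no effect and ±100 for the full control effect; nearly all actives have a fitted effect of over 60% in size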
Chain of Nuclear receptor ROR-gamma (Homo sapiens) (P51449 whole entry, looked up): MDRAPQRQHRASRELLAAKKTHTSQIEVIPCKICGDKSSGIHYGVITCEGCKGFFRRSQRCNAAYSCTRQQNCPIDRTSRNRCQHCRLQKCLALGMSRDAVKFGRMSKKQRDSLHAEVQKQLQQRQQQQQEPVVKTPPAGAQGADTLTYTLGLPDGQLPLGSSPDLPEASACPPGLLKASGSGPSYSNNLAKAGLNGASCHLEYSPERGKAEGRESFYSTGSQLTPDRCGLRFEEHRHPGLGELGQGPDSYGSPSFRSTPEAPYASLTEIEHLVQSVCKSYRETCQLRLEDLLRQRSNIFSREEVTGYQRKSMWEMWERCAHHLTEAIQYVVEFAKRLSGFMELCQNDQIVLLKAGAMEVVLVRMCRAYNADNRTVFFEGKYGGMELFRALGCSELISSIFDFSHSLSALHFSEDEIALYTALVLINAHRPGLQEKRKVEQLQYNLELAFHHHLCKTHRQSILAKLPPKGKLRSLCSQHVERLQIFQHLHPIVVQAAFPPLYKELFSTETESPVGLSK
Outline: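 Steps: cells dispensed; compound or DMSO transferred by pin tool; doxycycline added to induce the ROR response element-driven luciferase; plates held 16hr at 37C; ONE-Glo added and luminescence measured.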

[18] = Cell Viability - Hek293 (AID 427;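 active = compounds whose dose-response curve shows a full or clear partial loss of cell viability, called from curve shape rather than a numeric limit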;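 note: potency is the fitted concentration of half-maximal effect; cells exposed to compound for 40 hours at 37 °C before reading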); conditions: qHTS
Outline: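 HEK293 cells in complete medium were exposed to compound for 40 hr at 37 °C, then cellular ATP was read by CellTiter-Glo luminescence. Data were normalized to DMSO (basal) and 100 uM tamoxifen (100% inhibition), and AC50 came from Hill fits.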

[19] = qHTS assay for small molecule agonists of the antioxidant response element (ARE) signaling pathway (AID 651741; active = well fitted activation curve with a large enough effect in the signal ratio; the % refers to the signal ratio; note: % of control where 0% means no effect); conditions: HepG2 ARE-bla reporter, beta-lactamase FRET ratio, 16 h; series mostly up to 96 µM
Outline: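 Beta-lactamase reporter under ARE control in HepG2 cells, 2,000 per well, was induced by 16 h compound treatment at 37 C. Read-out was fluorescence from LiveBLAzer B/G FRET substrate after 2 h at room temperature.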

O=C1CCc2ccccc2O1
inactive: Potency [1] | Potency [2] | outcome [3] | Potency [4] | outcome [5]

COc1cc([C@@H]2c3cc4c(cc3[C@@H](O[C@@H]3O[C@@H]5CO[C@@H](C)O[C@H]5[C@H](O)[C@H]3O)[C@H]3COC(=O)[C@H]23)OCO4)cc(OC)c1OP(=O)(O)O
inactive: Potency [6]

CC1CCC(C(C)C)C(OC(=O)c2ccccc2O)C1 (stereo unspecified)
inactive: Potency [6] | activity, negative = inhibition ([7]; parasite line A) -1.98% | activity, negative = inhibition ([7]; parasite line B) 8.37% | Potency [8] | Potency [9] | Potency [10]

CCNC(=O)[C@H]1CCCN1C(=O)[C@H](CCCN=C(N)N)NC(=O)[C@H](CC(C)C)NC(=O)[C@H](CC(C)C)NC(=O)[C@@H](Cc1ccc(O)cc1)NC(=O)[C@H](CO)NC(=O)[C@@H](Cc1c[nH]c2ccccc12)NC(=O)[C@H](Cc1cnc[nH]1)NC(=O)[C@@H]1CCC(=O)N1 ([pGlu]H[dW]S[dY]LLR[dP]-NHEt)
inactive: Potency [6]

CO/N=C(/C(=O)N[C@@H]1C(=O)N2C(C(=O)OC(C)OC(C)=O)=C(COC(N)=O)CS[C@H]12)c1ccco1 (stereo partly specified)
inactive: Potency [6]

CCC(=O)O[C@@H](OP(=O)(CCCCc1ccccc1)CC(=O)N1C[C@H](C2CCCCC2)C[C@H]1C(=O)O)C(C)C (stereo partly specified)
inactive: Potency [6] | activity, negative = inhibition ([7]; parasite line A) -6.06% | activity, negative = inhibition ([7]; parasite line B) -3.37% | Potency [8] | Potency [9] | Potency [10]

CC(=O)O[C@@]12CO[C@@H]1C[C@H](O)[C@@]1(C)C(=O)[C@H](O)C3=C(C)[C@@H](OC(=O)C(O)[C@@H](NC(=O)OC(C)(C)C)c4ccccc4)C[C@@](O)([C@@H](OC(=O)c4ccccc4)[C@H]21)C3(C)C (stereo partly specified)
active: Potency ([7]; parasite line A) 0.0316 µM | Potency ([7]; parasite line B) 0.0282 µM | Potency [8] 0.0338 µM | Potency [9] 0.0379 µM | Potency [10] 0.0301 µM
inactive: Potency [6]

Nc1nc(Cl)nc2c1ncn2C1CC(O)C(CO)O1 (stereo unspecified)
inactive: Potency [6] | Potency [8] | Potency [9] | Potency [10]

c1ccc2scnc2c1
3.24%: max response [13]
inactive: Potency [11] > 92 µM | Potency [1] | Potency [2] | Potency [12] | Potency [14] | outcome [3] | outcome [15] | activation [16] -1.1% | Potency [4] | Potency [17] | outcome [5]

Cc1cccc(O)c1
-22.1% and -37.2%: max response [13]
inactive: Potency [12] | Potency [14] | outcome [3] | activation [16] -0.103% and -1.79%

O=S(=O)(O)c1ccccc1
inactive: Potency [18] > 92 µM | Potency [1] | Potency [14] | outcome [3] | outcome [15] | Potency [19] | activation [16] 0.223% | Potency [4] | Potency [17] | outcome [5]
1.28%: max response [13]

CCC(C)CCCCC(=O)NC(CCN)C(=O)NC(C(=O)NC(CCN)C(=O)NC1CCNC(=O)C(C(C)O)NC(=O)C(CCN)NC(=O)C(CCN)NC(=O)C(CC(C)C)NC(=O)C(Cc2ccccc2)NC(=O)C(CCN)NC1=O)C(C)O (stereo unspecified) ({Octanoyl(6-Me)}-[Dab]T[Dab][Dab][Dab]FL[Dab][Dab]T; lactam 4-C; configuration not given here)
inactive: Potency [6] | activity, negative = inhibition ([7]; parasite line B) 12% | Potency [8] | Potency [9] | Potency [10]

CO/N=C(/C(=O)N[C@@H]1C(=O)N2C(C(=O)O)=CCS[C@H]12)c1csc(N)n1
inactive: Potency [6] | activity, negative = inhibition ([7]; parasite line A) 1.12% | activity, negative = inhibition ([7]; parasite line B) 9.16% | Potency [8] | Potency [9] | Potency [10]

O[C@@H]([C@H](O)[C@@H](O)CBr)[C@@H](O)CBr
inactive: Potency [18] > 92 µM | Potency [11] > 92 µM | Potency [1] | Potency [2] | Potency [12] | outcome [15] | Potency [17] | outcome [5]

CC(C)CC(NC(=O)CNC(=O)C(Cc1ccc(O)cc1)NC(=O)C(CO)NC(=O)C(Cc1c[nH]c2ccccc12)NC(=O)C(Cc1cnc[nH]1)NC(=O)C1CCC(=O)N1)C(=O)NC(CCCN=C(N)N)C(=O)N1CCCC1C(=O)NCC(N)=O (stereo unspecified)
inactive: Potency [6]

Cc1cc(CC(C)CC(C)(C)C)n(O)c(=O)c1 (stereo unspecified)
active: Potency ([7]; parasite line A) 1.78 µM | Potency ([7]; parasite line B) 1 µM | Potency [8] 3.38 µM | Potency [9] 1.9 µM | Potency [10] 1.51 µM
inactive: Potency [6]

CC1(C)S[C@@H]2[C@H](NC(=O)COc3ccccc3)C(=O)N2[C@H]1C(=O)O
inactive: Potency [14] | outcome [3] | outcome [15] | Potency [6] | activation [16] -1.54% | activity, negative = inhibition ([7]; parasite line A) 4.88% | activity, negative = inhibition ([7]; parasite line B) 4.38% | Potency [8] | Potency [9] | Potency [10] | outcome [5]
39.2%: max response [13]

NCCCC(N)C(=O)O (stereo unspecified)
inactive: Potency [6]

CC(C)(CO)C(O)C(=O)NCCCC(=O)O (stereo unspecified)
inactive: Potency [6] | Potency [8] | Potency [10]
active: Potency ([7]; parasite line A) 0.0141 µM

O=C(O)c1ccccc1C(c1ccc(O)cc1)c1ccc(O)cc1
inactive: Potency [1] | Potency [2] | Potency [12] | Potency [14] | outcome [3] | Potency [19] | activation [16] -1.81% and -6.43% | Potency [17]
8.38% and 8.06%: max response [13]

N=C(N)c1ccc(OCCCOc2ccc(C(=N)N)cc2Br)c(Br)c1
inactive: Potency [6]
